# Measured values from PubChem BioAssay AID2315 (National Center for Advancing Translational Sciences (NCATS), 2010).
# Where “and” joins values, the source holds several entries; their conditions need not be identical. Equal values may be shown once. Out of some 290,000 compounds screened, about 27,000 (9.3%) were called active. Cut-off read from the data, not from the text of the source: active = inhibition mostly above about 28% (no sharp cut-off); inactive = mostly below about 43%. For the sample, actives were picked, then their nearest neighbours and some compounds at random.
# Assay: A qHTS for Small Molecule Inhibitors of Shiga Toxin; note: 0% is about no effect
# Conditions: Vero cells, Shiga toxin protein synthesis inhibition reporter; at 38.7 µM, stronger effect = higher value
row,Compound,inhibition
1,CN(C(=O)CCn1c(=S)oc2ccccc21)C1CCCCC1,-6.3% (inactive)
2,Cc1ccc(S(=O)(=O)N(C)C)cc1NC(=O)C1Cc2ccccc2CN1C(=O)c1ccco1 (stereo unspecified),-7.79% (inactive)
3,CCOC(=O)C1(Cc2cccc(OC)c2)CCN(C(C)COC)CC1 (stereo unspecified),-0.932% (inactive)
4,Cc1cc(C)cc(NC(=O)NC2CCCCCCC2)c1,14.2% (inactive)
5,CCOC(=O)C1CCN(c2ccc(C(=O)O)cc2[N+](=O)[O-])CC1,-7.98% (inactive)
6,COc1ccc(Nc2nc(=O)[nH]nc2C)cc1,16.1% (inactive)
7,CC(C)(C)C(=O)OCc1nc(-c2ccc(O)c(O)c2)cs1,27.1% (inactive)
8,CC(C)C(=O)Nc1ccc2c(c1)oc1ccccc12,105% (active)
9,O=C(c1ccco1)N1CCN(Cc2cccc(C(F)(F)F)c2)CC1,-13.9% (inactive)
10,COc1ccc(NC(=O)CSc2ncnc3[nH]ncc23)cc1,-13.5% (inactive)
11,CN(C(=O)COc1ccccc1)c1nnc(-c2ccncc2)s1,3.11% (inactive)
12,Cc1ccc(S(=O)(=O)NCC(=O)Nc2ccc3c(c2)OCCO3)cc1,-18.4% (inactive)
13,CC(=O)c1sc(N/N=C\c2ccc(C)cc2)nc1C,72.3% (active)
14,Cc1cc(C)n(C(=O)CCNC(=O)c2ccccc2Cl)n1,-4.34% (inactive)
15,Cc1ccccc1/C=C\c1nc(O)c([N+](=O)[O-])c(=O)[nH]1,-14.2% (inactive)
16,O=C(c1ccc(F)cc1)N1CCCC(C(=O)N2CCCCC2)C1 (stereo unspecified),4.46% (inactive)
17,COc1cc(C(=O)N2CCN(C)CC2)cc(OC)c1OC,-8.49% (inactive)
18,O=S(=O)(O)c1nc2ccccc2n1Cc1ccc(Cl)cc1Cl,-6.41% (inactive)
19,Cc1cccc(C(=O)Nc2ccccc2C(=O)NCc2cccnc2)c1,-16.9% (inactive)
20,Cc1cc(C)cc(NC(=O)NCc2ccccn2)c1,-1.91% (inactive)
21,O=C1CCN(CCCc2ccccc2)CCN1CCO,-7.2% (inactive)

row,Compound,inhibition
1,CC1C(=O)Nc2ccccc2N1C(=O)c1c(F)cccc1F (stereo unspecified),-5.2% (inactive)
2,NC(=S)N/N=C/c1coc2cc(Cl)ccc2c1=O,5.66% (inactive)
3,NC(=O)c1cc2ccccc2o/c1=N/NC(=O)c1cccc(F)c1,13.8% (inactive)
4,OCCC(O)CO (stereo unspecified),-8.78% (inactive) and 20.3% (inactive) and 19.5% (inactive)
5,COc1ccc(CCNC(=O)CSc2nnc(CNC(=O)c3cccs3)o2)cc1OC,-18.8% (inactive)
6,Cc1ccc(-n2c(C)cc(/C=N\NC(=O)CC(=O)NC(C)C)c2C)cc1,21.4% (inactive)
7,COc1ccc(OC)c(CCNC(=O)CCn2ccc3cc(S(=O)(=O)N4CCCC4)ccc32)c1,1.48% (inactive)
8,COc1ccc(NC(=O)CCN2C(=O)/C(=C/c3ccc4c(c3)OCO4)SC2=S)cc1,-2.97% (inactive)
9,Cc1cc(C)cc(NC(=O)C2CCCN(S(=O)(=O)c3ccc4[nH]c(=O)ccc4c3)C2)c1 (stereo unspecified),14.1% (inactive)
10,Cc1cc(C(=O)NCCCc2ccccc2)no1,35.8% (active)
11,COc1cc(/C=C2\C(=N)N3N=C(CC(=O)N4CCOCC4)SC3=NC2=O)cc(OC)c1OC,-7.7% (inactive)
12,O=C(c1ccc2c(c1)N(Cc1ccc(F)cc1)C(=O)c1ccccc1S2(=O)=O)N1CCN(c2ccccn2)CC1,-2.78% (inactive)
13,CN(C)CCCN(C(=O)COc1ccccc1)c1nc2c(Cl)cccc2s1,-6.79% (inactive)
14,COC(c1ccccc1)(c1ccccc1)C(Oc1nc(C)cc(C)n1)C(=O)O (stereo unspecified),-2.84% (inactive)
15,CCOC(=O)N1CCN(C(=O)C2CCN(S(=O)(=O)c3cc(Cl)ccc3OCC)CC2)CC1,-12.3% (inactive)
16,CCn1c(SCC(=O)NC2CCCC2)nnc1-c1ccoc1C,-5.62% (inactive)
17,Cc1cccc(/C(N)=N/OC(=O)c2ccccc2Cl)c1,74.6% (active)
18,COc1ccc(-c2csc(NC3OC(=O)c4ccccc43)n2)cc1 (stereo unspecified),41.6% (active)
19,O=C(Cc1cccs1)Nc1cccc(-c2nc3ccccc3[nH]2)c1,3.19% (inactive)
20,O=C(N/N=C\C1CC=CCC1)c1ccc(Br)o1 (stereo unspecified),67.4% (active)
21,CC(=O)c1cc(CN2CCC(C(=O)Nc3cccc(-c4cscn4)c3)CC2)cs1,12.4% (inactive)

row,Compound,inhibition
1,CN(C)c1ccc(/C=N/NC(=O)c2ccc(Cn3cc(Br)cn3)o2)cc1,73.5% (active)
2,COc1ccc(C(=O)NC(=S)Nc2ccc(Cl)cn2)cc1OC,4.19% (inactive)
3,COc1ccc2c(Cl)c(C(=O)NCc3ccco3)sc2c1,93.2% (active)
4,Cc1ccc2c(c1)N(CC(=O)N1CCCC(C)C1)C(=O)CO2 (stereo unspecified),2.65% (inactive)
5,O=C(NC(c1ccccc1)c1ccccc1)N1CCN(CCO)CC1,8.02% (inactive)
6,COc1ccc(Cl)cc1CSc1ncn[nH]1,4.03% (inactive)
7,CN(C)C(=O)c1ccc(NC(=O)c2ccccc2-c2ccccc2)cc1,-11.5% (inactive)
8,N#Cc1ccc(Cn2cc(C(=O)c3ccco3)c3ccccc32)cc1,92.3% (active)
9,Cc1cccc(-n2c(C)cc(/C=N\NC(=O)c3cccs3)c2C)c1,85.9% (active)
10,COc1ccc(C(C)=O)cc1COc1ccc(Cl)c(C)c1,7.61% (inactive)
11,Cc1ccc(S/C(=N\S(=O)(=O)c2ccc(Cl)cc2)c2ccccc2)cc1,11.1% (inactive)
12,CCN(CC)CCCNC(=O)CCn1nc(-c2ccc(Cl)cc2)ccc1=O,-2.08% (inactive)
13,CCN1CCN(C(=O)C2CCCN(S(=O)(=O)c3ccc(OC)c(OC)c3)C2)CC1 (stereo unspecified),11.9% (inactive)
14,Cc1cc(C(=O)NNC(=S)Nc2ccccc2C)cs1,66.8% (active)
15,CCCCC(c1nnnn1CS(=O)(=O)c1ccc(C)cc1)N1CCC(C(N)=O)CC1 (stereo unspecified),-8.35% (inactive)
16,Cc1ccccc1NC(=O)CCNS(=O)(=O)c1ccc2[nH]c(=O)oc2c1,-2.35% (inactive)
17,NC(=O)CC(NC(=O)Cc1ccc(Br)cc1)c1ccc(NC2CC3CCC2C3)c([N+](=O)[O-])c1 (stereo unspecified),60% (inactive)
18,CCn1c(CC(=O)Nc2ccccc2)nnc1SCC(=O)N1CCOCC1,-10.2% (inactive)
19,CCCc1ccc(OCC(O)CN2CCN(C(=O)OCC)CC2)cc1 (stereo unspecified),-4.04% (inactive)
